Screening results (PubChem)
KDM4E inh – blocks human JMJD2E demethylase activity; B2RXH2; JMJD2E catalytic domain, FDH-coupled NADH fluorescence (FDH is formaldehyde dehydrogenase); Potency, µM (series often up to 57.1 µM), without a hit: at the highest dose activity change, negative = inhibition, usual class: inhibitors; 230,000 tested, 1.6% active; active = well fitted inhibition curve with a large enough effect, not every such curve was filed as active; inconclusive = small, poorly fitted or top-dose-only effect, or another doubt; inactive = no such curve, though single readings can be large or run the other way;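 also: potency is read from the fitted curve at half-maximal effect; 0% = wells with enzyme and -100% = buffer wells without enzyme; nearly all actives have a fitted effect of over 50% in size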
Target sequence (B2RXH2 1-337 limits assumed): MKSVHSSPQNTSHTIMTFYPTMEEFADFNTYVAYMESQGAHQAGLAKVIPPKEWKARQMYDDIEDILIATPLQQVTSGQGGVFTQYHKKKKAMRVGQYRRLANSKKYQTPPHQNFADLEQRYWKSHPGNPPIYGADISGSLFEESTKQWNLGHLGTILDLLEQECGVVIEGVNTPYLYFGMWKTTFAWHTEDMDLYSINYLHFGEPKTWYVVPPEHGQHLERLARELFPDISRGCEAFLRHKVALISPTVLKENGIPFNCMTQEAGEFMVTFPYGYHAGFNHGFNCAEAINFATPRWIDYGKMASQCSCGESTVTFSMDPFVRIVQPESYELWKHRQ
Tau fluor cs – counter-screen for tau fibril formation inhibitors; tau K18 P301L Alexa594 fluorescence, heparin fibrillization; Potency, µM (series often up to 57.7 µM), for inactives: top-dose activity change, negative = decrease; 280,000 tested, 0.93% active; AID 1463; also: potency is read from the fitted curve at half-maximal effect; nearly all actives have a fitted effect of over 55% in size
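Human tau K18 P301L (15 uM unlabeled, 0.24 uM Alexa 594-labeled) in 100 mM sodium acetate pH 7 with 20 uM heparin, 6 hr at 37 C. ThT 30 uM added, 1 hr ambient; Alexa 594 FP and total fluorescence read at 555/632 nm.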
FBPA coupling cs – counter-screen for Giardia aldolase inhibitors: coupling enzyme system. coupling enzyme system counterscreen, AmpLite Red fluorescence. activity change, negative = inhibition, % at 58.2 µM, hits read low. 290,000 tested, 0.67% active. AID 2472; in the data active = activity change below about -30%
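Fluorescence at 525 nm excitation and 598 nm emission measured inhibition of the coupled detection system without aldolase. Compounds (at 57.5 uM final) were preincubated 10 min at room temperature with coupling enzyme reagent before a 20 min substrate/AmpLite Red step.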
Sfp inh – Sfp phosphopantetheinyl transferase inhibition | Q9F4F7 | AID 1490 | Potency, µM, for the others: largest response in the series, negative = inhibition, most hits filed as inhibitors | Biochemical Sfp PPTase activity, qHTS | 310,000 tested, 3.5% active;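 also: the enzyme is Sfp with the accession as filed and its product quenches rhodamine fluorescence; potency is read from the fitted curve at half-maximal effect; 0% = enzyme reaction without inhibitor and -100% = no enzyme wells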
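Buffer: 50 mM Hepes-Na pH 7.6, 10 mM MgCl2, 0.01% Nonidet P-40, 0.01% BSA. Enzyme 15 nM, pre-exposed to compound 15 min; substrates then added and fluorescence change tracked over 30 min.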
Tau fibril ThT – tau fibrillization inhibition (ThT binding) | Potency, µM (doses to about 57.4 µM), for the others: top-dose activity, negative = inhibition, most hits filed as inhibitors | recombinant tau K18 P301L, heparin-induced fibrillization, ThT fluorescence | 270,000 tested, 2.1% active; also: potency is read from the fitted curve at half-maximal effect; nearly all actives have a fitted effect of over 55% in size
Target sequence (P10636 561-689 P618L limits assumed): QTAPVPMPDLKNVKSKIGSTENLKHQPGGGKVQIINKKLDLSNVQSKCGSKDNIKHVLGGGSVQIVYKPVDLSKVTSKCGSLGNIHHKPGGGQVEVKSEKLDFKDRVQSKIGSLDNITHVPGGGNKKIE
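Recombinant human tau K18 fragment […] carrying P301L, 15 uM unlabeled plus 0.24 uM Alexa 594-labeled, was fibrillized with 20 uM heparin in 100 mM sodium acetate pH 7 for 6 hr at 37 C; 30 uM ThT fluorescence read after 1 hr.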
Tau FP inhib – tau fibrillization inhibition (FP); K18 P301L tau heparin fibrillization, Alexa594 FP, 6 h; 280,000 tested, 0.39% active; Potency, µM (doses to about 57.7 µM), without a hit: at the top dose activity, negative = inhibition, hits mostly inhibitors; P10636; also: potency is read from the fitted curve at half-maximal effect; nearly all actives have a fitted effect of over 55% in size
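Heparin (20 uM) drove fibril formation of recombinant tau K18 P301L, 15 uM unlabeled with 0.24 uM Alexa 594 label, for 6 hr at 37 C in 100 mM sodium acetate pH 7. Fluorescence polarization (555/632 nm) read 1 hr after 30 uM ThT.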
* hit, by the source's call; ! = repeats disagree; [ ] = remark or other dose. Shown are actives, neighbours in structure and some others; about 5.3% of the full set was active somewhere. Unless noted, calls follow the shape of the dose curve; as a rule, active = well fitted curve in the direction sought with a large enough effect; inconclusive = small, poorly fitted or top-dose-only effect, or another doubt; inactive = no such curve, though single readings can be large; an effect the other way counts as inactive or inconclusive. Unless noted, % is scaled to controls: 0 for no effect and ±100 for the full control effect.

How did CC(=O)n1cc([C@@H]2C=C(C(=O)NCc3ccccc3)O[C@H](OCc3ccc(CO)cc3)C2)c2ccccc21 do in these assays?
KDM4E inh: 10µM*; Tau fluor cs: -25%; FBPA coupling cs: 5; Sfp inh: 15%; Tau fibril ThT: inconclusive; Tau FP inhib: -8%

What do the screens show for `COc1ccc(NC(=S)Nc2ncccc2C)cc1OC`?
KDM4E inh: inconclusive; Tau fluor cs: -21%; FBPA coupling cs: 0; Sfp inh: 40µM*; Tau fibril ThT: inconclusive; Tau FP inhib: 1%

Results for O=C(Cn1cc(/C=N/NC(=O)c2ccccc2Br)c2ccccc21)Nc1ccc(F)cc1 ?
KDM4E inh: inconclusive; Tau fluor cs: 16µM*[quencher]; FBPA coupling cs: 0; Sfp inh: inconclusive; Tau fibril ThT: -14%; Tau FP inhib: -7%

How did Cc1c(C(=O)NCCc2ccccc2)cccc1-n1cnc2cccnc21 do in these assays?
Tau fluor cs: -3%; Tau fibril ThT: 1%; Tau FP inhib: -5%

How did Cc1c(C(=O)c2no[n+]([O-])c2C(=O)c2cnn(C)c2C)cnn1C do in these assays?
KDM4E inh: 0%; Tau fluor cs: -19%; FBPA coupling cs: 4; Sfp inh: -20%; Tau fibril ThT: 14µM*; Tau FP inhib: inconclusive

What do the screens show for `N#CCCCS(=O)(=O)c1nnnn1-c1ccc(Br)cc1`?
KDM4E inh: 0%; Tau fluor cs: -2%; FBPA coupling cs: 1; Sfp inh: 1%; Tau fibril ThT: -5%; Tau FP inhib: -4%

What do the screens show for `NC(=O)C1CCN(C2=C(NS(=O)(=O)c3ccc(Br)cc3)C(=O)c3ccccc3C2=O)CC1`?
FBPA coupling cs: -32*; Sfp inh: -8%

Results for COc1ccc(Cl)cc1NC(=O)Cn1c(=O)n(CCC(=O)NCc2ccc3c(c2)OCO3)c(=O)c2ccccc21 ?
Tau fluor cs: -8%; Tau fibril ThT: 10%; Tau FP inhib: 2%

How did CCOC(=O)COc1ccc(C2NC(C(=O)O)CS2)cc1 (stereo unspecified) do in these assays?
KDM4E inh: inconclusive; Tau fluor cs: 3%; FBPA coupling cs: 1; Sfp inh: 45µM*; Tau fibril ThT: -4%; Tau FP inhib: -4%

Results for Cc1cccc2sc(N(CCN(C)C)C(=O)/C=C/c3cccs3)nc12 ?
KDM4E inh: inconclusive; Tau fluor cs: inconclusive; FBPA coupling cs: 2; Sfp inh: 32µM*; Tau fibril ThT: -5%; Tau FP inhib: inconclusive

What do the screens show for `CN1/C(=C\C(=S)NC(=O)c2ccc([N+](=O)[O-])cc2)C(C)(C)c2ccccc21`?
KDM4E inh: -11%; Tau fluor cs: -3%; FBPA coupling cs: 1; Sfp inh: inconclusive; Tau fibril ThT: inconclusive; Tau FP inhib: 3%

Results for CN(C)CCCn1c(=O)n(Cc2ccco2)c(=O)c2c3c(sc21)CCCCC3 ?
KDM4E inh: -2%; Tau fluor cs: -4%; FBPA coupling cs: 3; Sfp inh: 20µM*; Tau fibril ThT: -8%; Tau FP inhib: -2%

Results for Cc1ccnc(Nc2nc(-c3ccc(O)cc3O)cs2)c1 ?
FBPA coupling cs: -3; Sfp inh: 40µM*

How did COc1cccc(C2C3=C(N=c4s/c(=C\c5ccc(O)cc5)c(=O)n42)c2ccccc2CC3)c1OC (stereo unspecified) do in these assays?
KDM4E inh: -5%; Tau fluor cs: inconclusive; FBPA coupling cs: 0; Sfp inh: 5%; Tau fibril ThT: inconclusive; Tau FP inhib: -7%

What do the screens show for `Cc1[nH]c2c(C)cccc2c1CCNC(=O)c1ccc2c(c1[N+](=O)[O-])C(=O)c1ccccc1C2=O`?
KDM4E inh: 13%; Tau fluor cs: 7.9µM*[quencher]; FBPA coupling cs: -31*; Sfp inh: 8%; Tau fibril ThT: inconclusive; Tau FP inhib: 6%

How did COC(=O)Cn1cc(/C=N/NC(=O)c2ccc(C#N)cc2F)c2ccccc21 do in these assays?
KDM4E inh: 2%; Tau fluor cs: -10%; FBPA coupling cs: 2; Sfp inh: 9%; Tau fibril ThT: -13%; Tau FP inhib: 4%

How did Cc1oc2c(c(C)cc3oc(=O)c(CC(=O)NCCc4ccccc4F)c(C)c32)c1C do in these assays?
Tau fluor cs: 7%; Tau fibril ThT: 4%; Tau FP inhib: -5%

How did Cn1c(=O)c2[nH]c(Br)nc2n(C)c1=O do in these assays?
Sfp inh: 5%

How did NS(=O)(=O)c1ccc(NC(=S)NCc2cccc(Cl)c2)cc1 do in these assays?
KDM4E inh: -22%; Tau fluor cs: -21%; FBPA coupling cs: 1; Sfp inh: 11%; Tau fibril ThT: -3%; Tau FP inhib: inconclusive

Results for COC(=O)c1ccccc1NC(=O)Cn1cnc2ccc(S(=O)(=O)N3CCC(C)CC3)cc2c1=O ?
KDM4E inh: -5%; Tau fluor cs: -4%; FBPA coupling cs: 6; Sfp inh: 89µM*; Tau fibril ThT: -4%; Tau FP inhib: 2%

How did COc1ccc(N2CCN(C(C)C(=O)N3CC(C)OC(C)C3)CC2)cc1 (stereo unspecified) do in these assays?
KDM4E inh: 22µM*; Tau fluor cs: -21%; FBPA coupling cs: 0; Sfp inh: inconclusive; Tau fibril ThT: -23%; Tau FP inhib: 2%

What do the screens show for `Clc1ccc(-c2nc3ccccn3c2CN2CCCCC2)cc1`?
KDM4E inh: inconclusive; Tau fluor cs: 1%; FBPA coupling cs: -1; Sfp inh: 9%; Tau fibril ThT: -1%; Tau FP inhib: -3%

How did Nc1[nH]c(N=NC(=O)c2ccccc2O)c2ccccc12 do in these assays?
KDM4E inh: 25µM*; Tau fluor cs: -7%; FBPA coupling cs: -8; Sfp inh: 21%; Tau fibril ThT: inconclusive; Tau FP inhib: 1%

Results for O=C(NCC1CCCCC1)c1cccc(Br)c1 ?
FBPA coupling cs: -2; Sfp inh: 9%

Results for Oc1cccc(C=Nc2cccc3ccccc23)c1O ?
FBPA coupling cs: -14; Sfp inh: 13µM*
